ADAM17 inh: inhibitors of human ADAM17 | recombinant ADAM17, EDANS/DABCYL FRET peptide cleavage | inhibition, % at 6.95 µM | hit rate 0.83% among 370,000;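 active means inhibition above the mean of compounds lying between control limits plus 3 SD, set per campaign, cut at about 8.5% in these data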;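 further: 0% = DMSO-only wells as the low control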
PLC-beta3 inh: PLC-beta3 (human) inhibition, primary screen | Q01970 | Purified PLC-beta3, fluorogenic substrate, fluorescence | AID 720704 | hit rate 0.18% among 370,000 | inhibition, % at 12.2 µM;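 further: 0% = median of compound wells on plate and 100% = full blocker control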
ADAM10 inh: inhibitors of human ADAM10. recombinant ADAM10, EDANS/DABCYL FRET peptide cleavage, 3 h. hit rate 0.62% among 370,000. O14672. inhibition, % at 7 µM;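 active means inhibition above a per-campaign cutoff equal to the mean of compounds falling between control-based bounds plus 3 SD, cut at about 20% in these data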;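 further: 0% = DMSO wells while the 100% control is not disclosed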
proKLK7 act: proKLK7 (human) activation, primary screen; AID 652039; hit rate 0.9% among 370,000; purified proKLK7, EDANS-DABCYL substrate fluorescence; 100% is mature enzyme control, 0% vehicle; P49862; activation, % at 7 µM;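 active means activation above the mean of all tested compounds plus 3 SD, computed per campaign excluding outliers beyond control limits, cut at about 13% in these data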
PLC-gamma1 inh: blocks human PLC-gamma1 enzyme activity; hit rate 0.84% among 370,000; purified PLC-gamma1, fluorogenic substrate, fluorescence; inhibition, % at 12.2 µM; in the data active means inhibition above about 9.5%
PLCgamma1 ctr: counter-screen for PLC-beta3 inhibitors: inhibitors of human PLC-gamma1; AID 743258; inhibition, % at 12.3 µM; purified PLC-gamma1, fluorogenic substrate, fluorescence; shares compounds with PLC-gamma1 inh; hit rate 3.1% among 3,300; in the data active means inhibition above about 9.5%
PLCbeta3 conf: confirmation of human PLC-beta3 inhibitors; purified PLC-beta3, fluorogenic substrate fluorescence; hit rate 1% among 3,300; shares compounds with PLC-gamma1 inh; inhibition, % at 12.3 µM
The depositor's hits bear a star; i = inactive; . = not tested or not shown. In the library only some 2.9% were active in any assay of this set; here they are far more common. Unless noted, no stated cut-off is given here; in the data, active means inhibition above about 11%; inactive means the rest.

SMILES	ADAM17 inh	PLC-beta3 inh	ADAM10 inh	proKLK7 act	PLC-gamma1 inh	PLCgamma1 ctr	PLCbeta3 conf
CC(C)(C)OC(=O)N1CCC(CNC(=O)c2ccccc2)CC1	-3.3	-2.3	4.0	-0.2	-0.6	.	.
O=C(C1CCCN(Cc2ccc(Br)cc2)C1)N1CCCCC1 (stereo not drawn)	4.3	2.7	-0.9	0.7	13.2*	-5.2	-1.7
Cc1ncc([N+](=O)[O-])n1CCOC(=O)c1ccccc1	5.9	12.5*	7.8	-0.1	10.1*	-3.3	0.5
CCCCCNC(=O)C1C(=O)Nc2ccccc2C(=O)N1c1c(C)cccc1C (stereo not drawn)	-6.9	-1.9	-23.2	0.4	-2.5	.	.
NNC(=O)CNc1cccc(Br)c1	-0.1	-2.5	-4.2	0.3	-2.2	.	.
O=C1COc2ccc(S(=O)(=O)CCC(=O)NC3CCCCC3)cc2N1	-3.8	-7.3	-4.6	0.1	-0.3	.	.
O=c1c2ccccc2sn1-c1ccc(Cl)cc1Cl	-3.7	15.9*	-9.9	0.2	-0.1	-6.3	1.6
O=C(NNC(=O)c1csc(-c2cccnc2)n1)c1ccccc1	-0.1	-4.7	6.2	0.6	9.6*	-1.9	1.1
COC(=O)c1cc(C2(c3c[nH]c4ccccc34)CCN(C(=O)OC(C)(C)C)CC2)n2ccccc12	-214.8	-366.7	-458.1	-10.5	-264.5	.	.
C[C@H]1CCC[C@]2(O[C@@H](CCO)C[C@@H](O)[C@@H]2O)O1	4.5	6.7	-0.6	-0.8	9.9*	-5.0	2.2
COc1c(Cl)cc(Br)c(OC)c1C(=O)NC(=O)Nc1nc(C)cc(C)n1	0.5	0.8	1.6	-0.3	10.8*	-1.8	-0.8
OC1CCN(Cc2ccc3ccccc3c2)CC1	-1.7	-3.1	0.1	-0.2	-0.3	.	.
Cc1nc(NC(=O)CSc2nnc(C3CC3)n2N)c(Cl)cc1Cl	1.0	-6.4	0.9	-0.4	-0.5	.	.
C/C(=C1/SC(N2CCOCC2)=NC1=O)c1ccc(Cl)cc1	1.2	2.9	1.5	-0.2	1.6	.	.
CCCCOC(=O)CSc1nc2c(c(=O)[nH]c(=O)n2C)n1C/C=C(\C)Cl	3.0	5.6	-0.3	-0.2	13.1*	2.0	2.9
CCOC(=O)N1CCN(C(=O)c2ccc(CS(=O)Cc3ccccc3Cl)o2)CC1 (stereo not drawn)	3.8	-6.2	-10.7	-0.5	9.9*	-2.5	3.1
CN(C(=O)COc1ccccc1C(=O)NCCOc1ccccc1)c1ccccc1	3.0	16.9*	-15.9	-0.3	15.1*	6.0	11.6*
CCOc1ccc2nc(SCC(=O)NCc3ccc4c(c3)OCO4)[nH]c2c1	5.0	6.0	14.8	-0.7	13.2*	0.4	-18.5
COc1cccc(NC(=O)Nc2nc3ncccn3c2-c2ccc(C(F)(F)F)cc2)c1	-147.1	i	-483.3	9.3	i	.	.
COc1cccc(CN2CC(C(=O)NCCn3ccc(C)n3)CCC2=O)c1 (stereo not drawn)	-5.3	-6.2	-35.6	-0.3	2.8	.	.
COc1ccc(-n2nc(C)cc2N)cc1	0.1	1.3	-2.6	0.2	-1.6	.	.
Cc1ccccc1NC(=S)N1CCC(C(=O)c2ccc(F)cc2)CC1	2.3	7.8	2.2	0.8	9.9*	-1.5	0.4
COc1ccccc1NC(=O)c1nn(C)c(C(=O)Nc2ccccc2OC)c1[N+](=O)[O-]	-1.4	1.0	2.9	0.9	2.5	.	.
O=C(c1cccc(NS(=O)(=O)c2ccc(Br)cc2)c1)N1CCN(c2ccccc2O)CC1	1.1	-12.0	8.2	0.0	-3.6	.	.
CCCOc1cccc(/C=N/NC(=O)c2csc(C)c2C)c1	4.7	4.8	10.2	0.4	11.1*	-4.4	-2.4
COCCCNC(=O)C[C@H]1C[C@@]2(C(=O)OC)C(=C[C@H](COCc3ccccc3)O[C@@H]2C)N(Cc2ccco2)C1=O	-4.1	0.5	1.2	-0.4	-0.7	.	.
O=C(CSc1cc(Cl)ccc1Cl)N/N=C/c1ccc[nH]1	-1.1	1.9	1.0	.	1.3	.	.
CCOC(=O)C1=CN(Cc2cccc(F)c2)S(=O)(=O)NC1c1ccccc1 (stereo not drawn)	0.0	1.5	-10.4	-0.4	-0.1	.	.
CCCNC(=O)c1cc(C2CCCCN2C(=O)c2ccc3c(c2)CCO3)on1 (stereo not drawn)	-2.3	-0.2	-5.0	-0.5	47.6*	-5.9	-3.6
Cc1cccc(C(=O)NNC(=O)C2CCN(C(=O)OC(C)(C)C)CC2)c1	1.1	2.5	10.7	0.3	9.8*	-8.7	-3.5
